This excerpt belongs to a sample that is enriched for hits.
Pf Dd2 growth: Plasmodium falciparum Dd2 growth inhibition | AID 1347417 | Potency, µM (series often up to 28.9 µM), usual class: inhibitors | P. falciparum Dd2 growth, SYBR Green, 72 h | hit rate 4.3% among 120,000; active means well fitted inhibition curve with a large enough effect; further: nearly all actives have a fitted effect of over 65% in size
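Readout: SYBR Green fluorescence, 485 nm excitation, 535 nm emission, after ~16 h lysis at 37C. Before that, Dd2-infected red cells (2.5% hematocrit) grew 72 h with compound, 29 uM top final concentration.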
Hits are given with their value; – = inactive.

SMILES | Pf Dd2 growth
O=C1[C@H]2CN(Cc3ccccc3Cl)C[C@H]2C(=O)N1Cc1ccc2c(c1)OCO2 | –
CC(=O)c1ccc(NC(=O)NC[C@H]2C[C@@H]3CCN2C[C@@H]3c2cc(-c3cccs3)nc(C)n2)cc1 | –
O=C([C@@H]1C[C@H](F)CN1S(=O)(=O)c1cccc(C(F)(F)F)c1)N1CCCCC1 | –
O=C(CN1CCCc2nc(C3CC3)ncc2C1=O)NCc1cccnc1 | –
CCc1ccccc1N1C(=O)N(CC(=O)c2ccc(OC)cc2)c2ccccc2S1(=O)=O | –
CN1[C@@H](CCC(=O)NCc2cccs2)CNC(=O)[C@@H]2[C@H]1CCN2C1CCOCC1 | –
O=C1CC2(CCN(Cc3ccc(F)cc3)CC2)Oc2ccccc2N1 | –
CN1CCN(Cc2nc(C3(O)CCN(CC4CCCCC4)CC3)cs2)CC1 | 10µM
CCOC(=O)c1c(C)oc2ncnc(Nc3cccc(C(F)(F)F)c3)c12 | –
CCOC(=O)Cc1cc(C(=O)Nc2ccc(Br)cc2)sc1-c1ccc(C)cc1 | 7.08µM
CCn1ncc(N2CCC(NC(=O)c3ccc(C)s3)CC2)cc1=O | –
CCNC(=O)NC[C@H]1C[C@@H]2CCN1C[C@@H]2c1cc(-c2ccc(N(C)C)cc2)nc(C)n1 | –
CC(=O)Nc1ccc(CN2CCOC[C@H]2c2ncc(-c3cccc(Cl)c3)[nH]2)cc1 | –
CC(=O)N1c2ccc(S(=O)(=O)NCC3CCC(C(=O)Nc4ccc(C)c(C)c4)CC3)cc2CC1C (centres undefined) | –
COc1ccccc1CN1Cc2[nH]cnc2C[C@H]1c1nc(-c2cccc(C)c2)no1 | 12.6µM
CC(=O)N1c2ccc(S(=O)(=O)NCc3ccccc3Cl)cc2CC1C (centres undefined) | –
O=C(NC1CCCCC1)N1CC(c2nc(CCOCC3CC3)no2)C1 | –
Cc1ccc(CN2CCC(CNC(=O)NC(C)C)C2)cc1C (centres undefined) | 8.9µM
COc1ccccc1-n1c(/C=C/c2c(C)n(C)c3ccccc23)nc2ccccc2c1=O | 4µM
O=C(Cc1cccc(F)c1)N1CC2CC(C1)[C@H]1CCCC(=O)N1C2 (some centres undefined) | –
CCC(C)NC(=O)C1COC2(CCN(C(=O)c3cccc(OC)c3)CC2)N1C(=O)c1ccccc1 (centres undefined) | –
Cc1nc(-c2cccs2)cc([C@H]2CN3CC[C@H]2C[C@@H]3CNS(C)(=O)=O)n1 | –
COCC1(CNC(=O)c2ccc(F)cc2)C[C@@H](O)[C@@H](O)C1 (some centres undefined) | –
O=C(NCC1CCN(Cc2cccc(Cl)c2)CC1)c1cc2ccc3cccnc3c2[nH]1 | 7.9µM
CCNC(=O)N1Cc2[nH]cnc2C[C@H]1c1nc(-c2ccc(F)c(Cl)c2)no1 | –
SMILES | Pf Dd2 growth
CC(C)(C)OC(=O)N1CCC(c2c(C(=O)N3CCN(c4ccccn4)CC3)cnn2-c2ccccc2)CC1 | –
CCCS(=O)(=O)NC[C@H]1C[C@@H]2CCN1C[C@@H]2c1cc(-c2ccc(OC)c(OC)c2)nc(C)n1 | –
O=C(CSc1nc2c([nH]c3ccccc32)c(=O)n1-c1ccc(F)cc1)N1CCCCC1 | –
O[C@@H]1C[C@@H](c2nc(-c3ccc(OC(F)(F)F)cc3)no2)N(Cc2ncc[nH]2)C1 | –
O=C(Nc1ccc(Cl)cc1)N1Cc2[nH]cnc2C[C@H]1c1nc(-c2ccc(F)c(Cl)c2)no1 | –
CCC1CN(C(=O)N2CCC(C(=O)NCCc3ccc(C)cc3)CC2)c2ccccc2O1 (centres undefined) | –
COc1ccc(-c2noc(-c3cccn3CC(=O)N3CCN(c4ccc(F)cc4)CC3)n2)cc1F | –
COc1ccccc1-c1cc([C@H]2CN3CC[C@H]2C[C@@H]3COC(=O)Nc2ccc(C(C)C)cc2)nc(C)n1 | 12.6µM
Cc1ccc(NC(=O)NCC2CCN(Cc3cccc(Cl)c3)CC2)cc1Cl | 10µM
COCc1ccc2c(c1)c(OC(C)(C)C(=O)NCC[S+](C)(=O)[O-])nn2Cc1ccccc1 | –
Cc1ccc(Nc2nc3nonc3nc2Nc2cccc(C(F)(F)F)c2)cc1Cl | 1.12µM
Cc1nc(-c2ccccc2Br)cc([C@H]2CN3CC[C@H]2C[C@@H]3CNC(=O)NC2CCCCC2)n1 | –
CN1CCCC2(C1)CN(C)c1ccc(C(=O)NCCc3ccccc3)cc12 (centres undefined) | –
CCCNC(=O)C1CCN(C(=O)N2CC(C)Oc3ccccc32)CC1 (centres undefined) | –
CCN(C1CCOCC1)C1CN(C(=O)c2ccsc2)C1 | –
COc1ccc2[nH]cc(CCNC(=O)CCC3CCN(C(=O)c4ccccc4)CC3)c2c1 | –
O=C(c1c(F)ccc(F)c1F)N1CCCC(c2nc(-c3ccncc3)ncc2-c2ccccc2)C1 (centres undefined) | –
CCOc1ccccc1C(=O)Nc1ccc(S(=O)(=O)Nc2nc(C)cc(C)n2)cc1 | –
Cc1ccc(C(=O)NC[C@H]2C[C@@H]3CCN2C[C@@H]3c2cc(-c3ccccc3Br)nc(C)n2)cc1 | –
CCc1nnsc1C(=O)N1CCc2nc(NC)nc(C(=O)N3CCCC3)c2C1 | –
Cc1ccc2c(c1)N(C(=O)N1CCC(C(=O)NCCc3ccc(Cl)cc3)CC1)CC(C)O2 (centres undefined) | 8.91µM
COc1ccc(CCN2CC(C(=O)N3CCN(C)CC3)CCC2=O)cc1 (centres undefined) | –

High-throughput results (PubChem BioAssay)
